Assay [1] can be described thus: Caspase-3/7 induction in CHO-K1 cells by small molecules, qHTS assay (AID 1346980). Also: nearly all actives have a fitted effect of over 15% in size. Also: potency is read from the fitted curve at half-maximal effect. A digest of the protocol: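 Wild-type cells were seeded at 1,500 per well and settled 5 hr at 37 C, 5% CO2, then exposed to DMSO-dissolved compounds for 17 hr. Caspase-Glo 3/7 reagent was added, and luminescence was read after 30min at room temperature.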
Assay [2] is described as follows: Caspase-3/7 induction in HepG2 cells by small molecules, qHTS cell viability counter screen (AID 1346981). Also: series mostly up to about 92 µM; nearly all actives have a fitted effect of over 30% in size. A digest of the protocol:
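After a 5-hr attachment period at 37 C and 5% CO2, wild-type HepG2 cells received compounds in DMSO. Sixteen hours later CellTiter-Fluor was dispensed and the fluorescent signal quantified after a further hour.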

The target in assay [3] is Nuclear receptor subfamily 1 group I member 2 (Homo sapiens) (UniProt O75469). The assay can be described thus: CYP3A4 induction through human pregnane X receptor (PXR) by small molecules, qHTS assay (AID 1346984). Also: nearly all actives have a fitted effect of over 40% in size. Also: potency is read from the fitted curve at half-maximal effect. A digest of the protocol:
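Cells (DPX-2; HepG2 with PXR element plus CYP3A4-promoter luciferase) settled 5hr, then were treated 24hr at 37C. A 3hr, 3uM-final Luciferin-IPA step preceded luminescence measurement with One-Glo.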
Background: qHTS replaces the single test concentration by a dilution series.

Assay [4] shares this target. As to the kind of experiment: Human pregnane X receptor (PXR) activation by small molecules, qHTS assay (AID 1346985). Also: nearly all actives have a fitted effect of over 40% in size. The essentials:
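DPX-2 cells (HepG2 co-transfected with a PXR response element and a CYP3A4-promoter luciferase construct) were seeded at 2,000 per well, rested 5 hr at 37C, then exposed to DMSO-dissolved compounds for 24 hr. Activation was read as luciferase luminescence.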

Assay [5] deals with Cytochrome P450 2D6 (Homo sapiens) (UniProt P10635). The assay can be described thus: Cytochrome P450 Family 2 Subfamily D Member 6 (CYP2D6) small molecule antagonists: luciferase reporter qHTS assay (AID 1671196). Also: potency is read from the fitted curve at half-maximal effect; nearly all actives have a fitted effect of over 50% in size. A digest of the protocol: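 Room-temperature luminescent CYP2D6 activity assay: compound preincubated 10 min with enzyme–substrate mix, NADPH-initiated reaction 1 h, detection reagent 20 min before reading.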
Cytochrome P450 2D6 (Homo sapiens), sequence (P10635 whole entry, looked up): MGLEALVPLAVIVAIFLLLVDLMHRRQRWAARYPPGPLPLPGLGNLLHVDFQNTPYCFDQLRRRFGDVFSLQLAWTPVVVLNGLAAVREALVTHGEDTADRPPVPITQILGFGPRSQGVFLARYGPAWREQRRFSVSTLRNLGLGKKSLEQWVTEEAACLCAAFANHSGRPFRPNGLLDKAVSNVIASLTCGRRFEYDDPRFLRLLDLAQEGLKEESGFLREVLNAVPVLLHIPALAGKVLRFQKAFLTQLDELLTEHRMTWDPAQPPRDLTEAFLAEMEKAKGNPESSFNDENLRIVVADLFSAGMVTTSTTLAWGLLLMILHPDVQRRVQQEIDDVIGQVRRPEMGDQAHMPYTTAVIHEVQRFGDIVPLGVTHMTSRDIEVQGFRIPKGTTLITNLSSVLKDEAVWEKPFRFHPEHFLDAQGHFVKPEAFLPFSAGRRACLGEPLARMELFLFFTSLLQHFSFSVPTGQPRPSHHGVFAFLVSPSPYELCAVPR
(In general: In a reporter assay the amount or activity of a reporter protein is the signal.)

The target in assay [6] is Cytochrome P450 2C19 (Homo sapiens) (UniProt P33261). The assay can be described thus: Cytochrome P450 Family 2 Subfamily C Member 19 (CYP2C19) small molecule antagonists: luciferase reporter qHTS assay (AID 1671197). Also: nearly all actives have a fitted effect of over 65% in size. Also: potency is read from the fitted curve at half-maximal effect. A digest of the protocol:
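Inhibition of CYP2C19 was scored from loss of luminescence in a P450-Glo proluciferin substrate assay, NADPH-started and run 1 h at 37C, with ketoconazole as positive control.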

For assay [7], the target named is Cytochrome P450 2C9 (Homo sapiens) (UniProt P11712). As to the kind of experiment: Cytochrome P450 Family 2 Subfamily C Member 9 (CYP2C9) small molecule antagonists: luciferase reporter qHTS assay (AID 1671198). Also: nearly all actives have a fitted effect of over 50% in size. Also: potency is read from the fitted curve at half-maximal effect. The essentials: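 CYP2C9 activity was measured with a P450-Glo proluciferin substrate. Enzyme–substrate mix was held with compound for 10 min at room temperature, then NADPH regeneration solution was added for 1 h at 37C. Luciferin product was read as luminescence.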
Cytochrome P450 2C9 (Homo sapiens), sequence (P11712 whole entry, looked up): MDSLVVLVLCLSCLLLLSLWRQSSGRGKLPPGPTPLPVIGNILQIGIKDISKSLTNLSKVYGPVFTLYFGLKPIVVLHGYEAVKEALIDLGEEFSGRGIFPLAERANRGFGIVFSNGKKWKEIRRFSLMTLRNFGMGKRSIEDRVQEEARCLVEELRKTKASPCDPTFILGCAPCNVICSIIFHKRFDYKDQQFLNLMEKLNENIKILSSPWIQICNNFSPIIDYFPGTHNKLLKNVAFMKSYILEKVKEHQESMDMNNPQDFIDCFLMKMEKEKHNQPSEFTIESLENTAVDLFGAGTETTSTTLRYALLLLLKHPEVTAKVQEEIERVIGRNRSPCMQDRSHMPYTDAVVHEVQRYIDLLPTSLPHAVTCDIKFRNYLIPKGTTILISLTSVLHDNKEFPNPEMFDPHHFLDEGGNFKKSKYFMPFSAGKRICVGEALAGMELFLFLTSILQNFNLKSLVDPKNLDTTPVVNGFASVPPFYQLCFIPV

The target in assay [8] is Cytochrome P450 1A2 (Homo sapiens) (UniProt P05177). As to the kind of experiment: Cytochrome P450 Family 1 Subfamily A Member 2 (CYP1A2) small molecule antagonists: luciferase reporter qHTS assay (AID 1671199). Also: nearly all actives have a fitted effect of over 50% in size. Also: potency is read from the fitted curve at half-maximal effect. A digest of the protocol:
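Room-temperature CYP1A2 reaction with proluciferin substrate: compounds added from DMSO, 10 min preincubation, NADPH regeneration for 1 h. Luciferin detection reagent then added; luminescence recorded as RLU.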

The target of assay [9] is Voltage-gated inwardly rectifying potassium channel KCNH2 (Homo sapiens) (UniProt Q12809). The assay can be described thus: Human Ether-a-go-go-Related Gene (hERG) channel small molecule antagonists: fluorescence cell-based qHTS assay (AID 1671200). Also: nearly all actives have a fitted effect of over 50% in size. Also: potency is read from the fitted curve at half-maximal effect. A digest of the protocol:
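Kinetic two-minute fluorescence traces, sampled at 1 s, were collected following thallium stimulus of U2OS cells (1000 per well) that had been cultured overnight at 37 C and loaded with FluxOR II.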
(In general: hERG is a cardiac potassium channel; its block is linked to QT prolongation.)

In assay [10] the target is Nuclear receptor subfamily 1 group I member 2 (Homo sapiens) (UniProt O75469). As to the kind of experiment: Human pregnane X receptor (PXR) small molecule agonists, qHTS assay (AID 1346982). Also: nearly all actives have a fitted effect of over 35% in size. Also: potency is read from the fitted curve at half-maximal effect. A digest of the protocol:
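Tox21 qHTS; PXR-Luc HepG2; compounds pinned from DMSO; 24 hr, 37 C; ONE-Glo luciferase detection, 30 min room temperature.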

The target of assay [11] is Cytochrome P450 3A4 (Homo sapiens) (UniProt P08684). The assay can be described thus: Cytochrome P450 Family 3 Subfamily A Member 4 (CYP3A4) small molecule antagonists: luciferase reporter qHTS assay (AID 1671201). Also: nearly all actives have a fitted effect of over 50% in size. Also: potency is read from the fitted curve at half-maximal effect. A digest of the protocol:
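Proluciferin-to-luciferin conversion by CYP3A4, NADPH-regenerated, 1 h RT; luminescence read as RLU. Ketoconazole as control.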

“And” between values parts separate entries of the source, which are not always exact repeats. Equal values may be shown once. Inconclusive results are not listed. The source holds several records for some structures; these can differ, active in one and inactive in another. The source made the active and inactive calls. Calls follow the shape of the dose curve; as a rule, active = well fitted curve in the direction sought with a large enough effect in the repeat runs; inconclusive = weak or mixed curves; inactive = no such curve, though single readings can be large; an effect the other way counts as inactive or inconclusive.

Cytochrome P450 2C19 (Homo sapiens), sequence (P33261 whole entry, looked up): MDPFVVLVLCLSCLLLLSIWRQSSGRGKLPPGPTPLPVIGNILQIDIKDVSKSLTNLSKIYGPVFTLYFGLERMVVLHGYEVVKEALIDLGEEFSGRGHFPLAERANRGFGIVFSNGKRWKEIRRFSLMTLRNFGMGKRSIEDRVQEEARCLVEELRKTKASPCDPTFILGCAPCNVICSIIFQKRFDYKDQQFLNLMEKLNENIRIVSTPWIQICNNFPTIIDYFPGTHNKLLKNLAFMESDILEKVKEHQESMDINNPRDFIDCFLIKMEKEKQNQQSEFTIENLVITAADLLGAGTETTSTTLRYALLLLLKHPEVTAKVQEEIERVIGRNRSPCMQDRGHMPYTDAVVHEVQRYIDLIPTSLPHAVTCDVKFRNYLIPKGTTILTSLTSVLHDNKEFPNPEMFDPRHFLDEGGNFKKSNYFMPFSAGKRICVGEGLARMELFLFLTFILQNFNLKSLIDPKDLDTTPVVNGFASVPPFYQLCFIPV
Cytochrome P450 1A2 (Homo sapiens), sequence (P05177 whole entry, looked up): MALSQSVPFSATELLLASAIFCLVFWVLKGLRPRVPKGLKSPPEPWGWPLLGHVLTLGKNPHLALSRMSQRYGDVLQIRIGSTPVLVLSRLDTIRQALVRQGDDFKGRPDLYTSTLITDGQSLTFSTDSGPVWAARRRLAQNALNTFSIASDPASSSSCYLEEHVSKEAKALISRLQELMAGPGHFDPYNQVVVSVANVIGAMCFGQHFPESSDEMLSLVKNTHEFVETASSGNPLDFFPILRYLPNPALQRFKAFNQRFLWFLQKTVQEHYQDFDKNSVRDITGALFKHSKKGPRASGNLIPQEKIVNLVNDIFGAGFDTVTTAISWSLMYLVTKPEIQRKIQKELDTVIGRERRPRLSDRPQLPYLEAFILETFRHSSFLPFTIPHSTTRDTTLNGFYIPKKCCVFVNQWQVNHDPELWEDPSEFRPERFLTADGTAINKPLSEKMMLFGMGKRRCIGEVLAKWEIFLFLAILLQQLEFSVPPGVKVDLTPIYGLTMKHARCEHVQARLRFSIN
Voltage-gated inwardly rectifying potassium channel KCNH2 (Homo sapiens), sequence (Q12809 whole entry, looked up): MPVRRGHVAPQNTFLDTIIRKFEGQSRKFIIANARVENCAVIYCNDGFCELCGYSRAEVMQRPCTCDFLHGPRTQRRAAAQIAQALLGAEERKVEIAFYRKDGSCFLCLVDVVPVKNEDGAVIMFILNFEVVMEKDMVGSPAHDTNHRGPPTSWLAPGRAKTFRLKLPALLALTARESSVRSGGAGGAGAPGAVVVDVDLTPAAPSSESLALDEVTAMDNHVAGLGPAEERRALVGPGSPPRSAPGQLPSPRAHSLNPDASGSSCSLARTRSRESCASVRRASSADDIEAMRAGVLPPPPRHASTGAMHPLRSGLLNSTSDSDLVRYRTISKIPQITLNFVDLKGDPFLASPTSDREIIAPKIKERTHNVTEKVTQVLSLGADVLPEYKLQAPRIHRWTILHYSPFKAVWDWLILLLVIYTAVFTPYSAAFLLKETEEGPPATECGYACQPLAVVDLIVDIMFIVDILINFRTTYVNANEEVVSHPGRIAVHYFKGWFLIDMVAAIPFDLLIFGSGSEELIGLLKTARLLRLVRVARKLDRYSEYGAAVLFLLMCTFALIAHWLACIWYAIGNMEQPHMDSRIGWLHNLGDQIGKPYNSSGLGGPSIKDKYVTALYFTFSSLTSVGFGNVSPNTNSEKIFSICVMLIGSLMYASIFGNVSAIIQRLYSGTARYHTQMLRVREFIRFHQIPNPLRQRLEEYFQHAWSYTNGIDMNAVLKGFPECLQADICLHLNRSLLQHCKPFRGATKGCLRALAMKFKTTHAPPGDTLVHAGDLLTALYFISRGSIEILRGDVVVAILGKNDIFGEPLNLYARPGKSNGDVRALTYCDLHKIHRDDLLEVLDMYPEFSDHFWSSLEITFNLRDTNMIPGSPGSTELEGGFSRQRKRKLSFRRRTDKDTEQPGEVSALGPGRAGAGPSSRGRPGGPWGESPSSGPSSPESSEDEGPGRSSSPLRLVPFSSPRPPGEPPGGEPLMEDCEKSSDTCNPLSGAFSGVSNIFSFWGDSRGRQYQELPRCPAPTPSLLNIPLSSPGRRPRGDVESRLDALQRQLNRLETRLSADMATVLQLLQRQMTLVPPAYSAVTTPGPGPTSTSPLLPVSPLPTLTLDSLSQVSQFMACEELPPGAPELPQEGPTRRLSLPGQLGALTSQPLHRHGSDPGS
Nuclear receptor subfamily 1 group I member 2 (Homo sapiens), sequence (O75469 whole entry, looked up): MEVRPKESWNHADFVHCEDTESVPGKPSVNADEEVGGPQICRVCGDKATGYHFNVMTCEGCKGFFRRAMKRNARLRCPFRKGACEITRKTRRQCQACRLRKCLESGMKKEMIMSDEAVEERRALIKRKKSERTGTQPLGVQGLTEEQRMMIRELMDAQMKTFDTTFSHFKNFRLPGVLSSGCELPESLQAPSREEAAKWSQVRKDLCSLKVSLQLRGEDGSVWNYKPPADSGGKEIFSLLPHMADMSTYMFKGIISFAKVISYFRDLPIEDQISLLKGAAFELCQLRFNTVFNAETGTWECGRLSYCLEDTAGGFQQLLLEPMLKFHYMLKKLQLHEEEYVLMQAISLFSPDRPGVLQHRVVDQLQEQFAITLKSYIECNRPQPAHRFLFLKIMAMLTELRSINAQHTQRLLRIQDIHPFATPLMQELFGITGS
Cytochrome P450 3A4 (Homo sapiens), sequence (P08684 whole entry, looked up): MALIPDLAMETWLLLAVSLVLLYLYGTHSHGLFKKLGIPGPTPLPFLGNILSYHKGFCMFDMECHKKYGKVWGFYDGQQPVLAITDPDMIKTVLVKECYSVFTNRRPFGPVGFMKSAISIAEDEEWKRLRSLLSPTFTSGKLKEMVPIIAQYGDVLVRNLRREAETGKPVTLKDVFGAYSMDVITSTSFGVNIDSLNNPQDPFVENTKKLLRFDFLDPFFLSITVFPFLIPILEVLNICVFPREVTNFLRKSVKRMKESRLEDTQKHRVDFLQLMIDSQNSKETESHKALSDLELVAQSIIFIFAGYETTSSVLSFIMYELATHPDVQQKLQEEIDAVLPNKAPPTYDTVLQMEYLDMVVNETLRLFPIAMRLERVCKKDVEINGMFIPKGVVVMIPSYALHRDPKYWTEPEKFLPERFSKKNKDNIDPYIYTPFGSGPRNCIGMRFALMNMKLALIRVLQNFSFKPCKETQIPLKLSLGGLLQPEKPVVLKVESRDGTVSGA

Take `CCN(CC)CCSC(=O)C(c1ccccc1)c1ccccc1`: the Potency result in assay [1], in assay [2], in assay [3] and in assay [4] was “inactive” throughout. In addition, the Potency in assay [5] was 4.9 µM (active); in assay [6], 6.92 µM (active); in [7], 17.4 µM (active); in assay [8], 15.5 µM (active); in assay [9], 2.68 µM (active).

As for `Cc1c(C)n(Cc2ccccc2)c2ccc(C(=O)OCCN(C)C)cc12`, the Potency entry in assay [1] is “inactive”. Also, the Potency was 3.98 µM (active) in assay [3]; 15.5 µM (active) in [6]; 15.5 µM (active) in [7]; 10.2 µM (active) in [8]; 10.7 µM (active) in assay [9].

Regarding `CCCCCCC(C)Nc1ccc(Nc2ccccc2)cc1` (centres undefined), the Potency entry in assay [1] is “inactive”. Besides, the Potency was 21.7 µM (active) in [10]; 28.3 µM (active) in assay [5]; 5.03 µM (active) in [6]; 7.1 µM (active) in assay [7]; 22.4 µM (active) in [8]; 35.6 µM (active) in [11].

Take `CC1CCCCN1CCCOC(=O)c1ccc(OC2CCCCC2)cc1` (centres undefined): the Potency result in assay [1], in [6], in assay [7] and in assay [8] was “inactive” each time. The Potency in [5] was 15.5 µM (active); in assay [9], 2.68 µM (active).

With `CN(C)CCOC(c1ccccc1)c1ccccc1` (tested in a mixture with another compound), in [1], the Potency entry is “inactive”. Further, the Potency in assay [10] was 61.6 µM (active).

Take `CCN(CC)CCOC(=O)C1(C2CCCCC2)CCCCC1`: in assay [10], the Potency was 8.41 µM (active). The Potency entry in assay [6] and in [7] was “inactive” throughout.

As for `CCCN(CCc1cccs1)[C@H]1CCc2c(O)cccc2C1`, the Potency entry in [1], in assay [10], in assay [3], in [4] and in assay [11] was “inactive” throughout. Moreover, the Potency in assay [5] was 0.389 µM (active); in assay [6], 2.45 µM (active); in assay [7] it was 15.5 µM (active); in assay [9], 3.01 µM (active).

Regarding `CC(CN(C)C)CN1c2ccccc2CCc2ccccc21` (centres undefined), the Potency result in assay [1], in assay [7] and in [8] was “inactive” each time. Further, the Potency in assay [10] is 23.7 µM (active); in assay [3], 8.91 µM (active); in assay [5], 3.09 µM (active); in assay [9], 15.1 µM (active).

On to `Nc1ccc2cc3ccc(N)cc3nc2c1`, for which the Potency in [1] was 4.86 µM (active) and 11.9 µM (active); in assay [5] it was 39.9 µM (active); in assay [6], 71 µM (active) and inactive; in [8], 564 nM (active) and 1.82 µM (active). The Potency result in assay [7] and in assay [9] was “inactive” each time.

With `CC(=O)Oc1ccc(C2(c3ccc(OC(C)=O)cc3)Oc3ccccc3NC2=O)cc1`, the Potency result in assay [1], in assay [8], in assay [9] and in assay [11] was “inactive” each time. The Potency in assay [6] is 6.92 µM (active); in assay [7], 2.45 µM (active).

Consider `Clc1ccc(C(c2ccccc2Cl)C(Cl)Cl)cc1` (centres undefined), for which the Potency result in assay [1], in [2], in assay [8] and in assay [11] was “inactive” throughout. For the same compound, the Potency in [10] was 10.9 µM (active); in assay [6] it was 1.59 µM (active) and 776 nM (active); in assay [7] it was 20 µM (active) and 9.77 µM (active).

As to `CC(NCCC(c1ccccc1)c1ccccc1)c1ccccc1` (centres undefined), the Potency is 6.68 µM (active) in assay [10]; 0.219 µM (active) in [5]; 4.36 µM (active) in assay [6]; 15.5 µM (active) in [7]; 1.69 µM (active) in assay [9]. Also, the Potency result in assay [8] was “inactive”.

(Values after PubChem BioAssay (Tox21).)
